Shiga toxin inh: Shiga toxin inhibition. Vero cells, Shiga toxin protein synthesis inhibition reporter. inhibition, % at 38.7 µM. 290,000 compounds, 9.2% hits; in the data active means inhibition mostly above about 28%, no sharp cut-off; inactive means mostly below about 43%; further: 0% is about no effect
TbPYK inhibitor: inhibitors of Trypanosoma brucei pyruvate kinase | Q57TT1 | TbPYK enzyme, Kinase-Glo Plus ATP luminescence, 45 min | Potency, µM (doses to about 76.8 µM), without a hit: top-dose activity, negative = inhibition, actives largely listed as inhibitors | 410,000 compounds, 0.12% hits | AID 624173; further: potency means the concentration at half of the fitted maximal effect; on the % scale 0 is the no-effect control and ±100 the full control effect; nearly all actives have a fitted effect of over 50% in size
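Assay buffer: 50 mM TEA pH 7.2, 100 mM KCl, 10 mM MgCl2, 0.05% BSA, 0.01% Tween-20. Pyruvate kinase from T. brucei plus substrate met compound, then ADP (130 uM final). Luminescence was read post 45 min RT.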
RE007 growth inh: less growth of the S. pombe RE007 Vpr strain; S. pombe RE007 Vpr strain, BacTiter-Glo ATP luminescence, 24 h; Potency, µM (series often up to 92.2 µM), inactives show at the highest dose activity change, negative = less growth, actives largely listed as inhibitors; 360,000 compounds, 0.21% hits; AID 651644; active means well fitted falling curve with a large enough effect; inconclusive means small, poorly fitted or top-dose-only effect; inactive means no such curve, though single readings can be large or run the other way; further: potency means the concentration at half of the fitted maximal effect; on the % scale 0 is the no-effect control and ±100 the full control effect; nearly all actives have a fitted effect of over 50% in size
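Fission yeast RE007 carrying one integrated HIV-1 vpr copy, seeded at OD 0.01 in PMG+AL medium with 23 nL pinned compound. Grown 24 h at 30 degrees; viability read by BacTiter-Glo luminescence after 5 min.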
LmPK inhibitor: inhibitors of Leishmania mexicana pyruvate kinase; Q27686; purified LmPK, Kinase-Glo ATP luminescence, 1 h; Potency, µM (highest dose often 57.5 µM), for the others: at the highest dose activity change, negative = inhibition, actives largely listed as inhibitors; 290,000 compounds, 0.37% hits; further: potency means the concentration at half of the fitted maximal effect; on the % scale 0 is the no-effect control and ±100 the full control effect
Target sequence (Q27686 whole entry, looked up): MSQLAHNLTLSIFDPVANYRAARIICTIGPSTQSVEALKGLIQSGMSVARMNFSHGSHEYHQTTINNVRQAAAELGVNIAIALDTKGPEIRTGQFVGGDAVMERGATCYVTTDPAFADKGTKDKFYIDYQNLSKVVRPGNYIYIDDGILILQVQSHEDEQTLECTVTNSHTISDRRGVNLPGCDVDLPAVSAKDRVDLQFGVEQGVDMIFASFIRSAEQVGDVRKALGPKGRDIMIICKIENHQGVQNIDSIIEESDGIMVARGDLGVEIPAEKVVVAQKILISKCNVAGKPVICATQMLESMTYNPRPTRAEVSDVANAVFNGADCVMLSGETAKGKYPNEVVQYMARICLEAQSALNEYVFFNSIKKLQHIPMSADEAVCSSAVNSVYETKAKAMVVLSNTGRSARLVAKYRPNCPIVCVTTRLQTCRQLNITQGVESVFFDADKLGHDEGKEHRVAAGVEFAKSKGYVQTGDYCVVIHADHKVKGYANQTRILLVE
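Pyruvate kinase activity monitored as ATP production (luciferase luminescence). Conditions: 0.1 nM enzyme, 0.5 mM PEP, 0.1 mM ADP, 1 h, RT; normalized against uninhibited and no-enzyme wells.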
CHX counter-1: counter-screen for Shiga toxin inhibitors: cycloheximide protein synthesis inhibition. 300,000 compounds, 12% hits. cell reporter, cycloheximide protein synthesis inhibition counterscreen. max response, %; in the data active means max response mostly above about 13%, no sharp cut-off; inactive means mostly below about 14%; further: read at 38.3 µM for the half of the compounds with a filed dose; 0% is about no effect
Giardia FBPA inh: Giardia lamblia aldolase inhibition. A8B2U2. purified Giardia FBPA. Potency, µM (series often up to 59.6 µM), for the others: at the top dose activity, negative = inhibition, actives largely listed as inhibitors. 290,000 compounds, 0.71% hits. AID 2451; further: potency means the concentration at half of the fitted maximal effect; on the % scale 0 is the no-effect control and ±100 the full control effect; nearly all actives have a fitted effect of over 55% in size
Target sequence (A8B2U2 whole entry, looked up): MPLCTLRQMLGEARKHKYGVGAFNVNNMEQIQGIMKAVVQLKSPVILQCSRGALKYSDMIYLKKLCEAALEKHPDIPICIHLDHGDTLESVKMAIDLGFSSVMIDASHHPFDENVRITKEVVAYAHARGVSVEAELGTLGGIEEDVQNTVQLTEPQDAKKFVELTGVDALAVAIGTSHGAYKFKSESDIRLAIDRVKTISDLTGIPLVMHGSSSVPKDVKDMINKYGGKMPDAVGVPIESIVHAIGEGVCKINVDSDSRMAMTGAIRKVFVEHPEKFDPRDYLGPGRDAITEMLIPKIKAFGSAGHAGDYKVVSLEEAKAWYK
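40 nM FBPA preincubated 10 min at RT with compound (up to 57.5 uM final), then substrate plus GAPDH/TPI/NAD/arsenate coupling and diaphorase/resazurin added. Fluorescence read after 20 min at RT, 525/598 nm.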
CHX counter-2: affects protein synthesis reporter in cycloheximide counter-screen. AID 2318. shares compounds with Shiga toxin inh. 510 compounds, 3% hits. Potency, µM (top dose mostly 38.3 µM), without a hit: at the top dose activity (activation), most hits filed as activators. Cycloheximide counterscreen, protein synthesis reporter, Shiga toxin assay; calls by dose curve; further: potency means the concentration at half of the fitted maximal effect; 0% is about no effect
The depositor's hits bear a star; ? = inconclusive; / = not tested or not shown; + = active, no number; [ ] = remark or other dose. This excerpt belongs to a sample that is enriched for hits. Unless noted, the call rests on the fitted dose curve; in most records, active means well fitted curve in the direction sought with a large enough effect; inconclusive means small, poorly fitted or top-dose-only effect, or another doubt; inactive means no such curve, though single readings can be large; an effect the other way counts as inactive or inconclusive.

SMILES | Shiga toxin inh | TbPYK inhibitor | RE007 growth inh | LmPK inhibitor | CHX counter-1 | Giardia FBPA inh | CHX counter-2
COc1ccccc1NC(=O)CSc1nnc(-c2ccco2)n1Cc1ccco1 | 62.9* | 1.6% | 4.8% | 1.3% | -4.3 | 5.1% | 2.5%
O=C(c1ccco1)N1CCN(CCCCOc2cccc3ccccc23)CC1 | 37.4* | -0.2% | 8.5% | 6.3% | 7.3 | -17.6% | 0.0%
CCC(=O)N1CCN(c2ccccc2NC(=O)c2ccc([N+](=O)[O-])o2)CC1 | 54.8* | -2.4% | -4.9% | -1.4% | 6.7 | -7.6% | ?
COc1ccc(NC(=O)c2cccnc2Nc2ccc(OC)cc2)cc1 | 41.9* | -4.1% | -8.4% | -1.6% | 5.1 | 0.2% | 1.1%
CSCC(C)N1CCC(n2nccc2NC(=O)c2ccc3c(c2)OCO3)CC1 (stereo unspecified) | -11.4 | 1.1% | 6.9% | 6.1% | -2.3 | / | /
CC(C)NC(=O)c1ccc(OC2CSC2)cc1 | 29.1* | 0.7% | 9.6% | 2.2% | -3.4 | 0.3% | ?
COc1ccccc1CNC(=O)Cn1cc([N+](=O)[O-])ccc1=O | 50.3* | -7.0% | -14.4% | -4.8% | -2.6 | / | -1.6%
COCC1CCN(C(=O)CC2C(=O)NCCN2Cc2cccc(Oc3ccccc3)c2)CC1 (stereo unspecified) | -6.6 | -0.8% | -9.0% | -2.5% | 0.6 | / | /
COc1ccc(C(=O)/C=C/c2ccccc2)cc1 | / | / | / | / | / | -1.5% | /
NC(=O)Cc1ccc(C(=O)c2ccccc2F)s1 | 37.8* | -7.5% | -5.6% | -1.9% | 14.8 | 8.0% | -0.1%
CCOC(=O)c1cn(Cc2ccc(C)cc2)nn1 | 45.1* | -2.7% | 24.8% | -3.5% | 10.8 | 6.9% | -3.0%
O=C(Cc1ccc(Cl)cc1)Nc1ccc2oc(-c3ccccc3F)nc2c1 | / | 1.1% | / | / | / | / | /
O=C(CSc1nnc(-c2ccccn2)o1)Nc1ccccc1C(F)(F)F | 63.1* | -8.8% | 5.1% | 2.7% | 5.8 | -5.5% | 4.1%
CC(=O)Nc1ccc(Nc2nc(-c3sc(NC(C)=O)nc3C)cs2)cc1 | -2.9 | -17.1% | 0.5% | -0.8% | -1.5 | -18.4% | /
CC(=O)c1cccc(NC(=O)c2ccc(NC(=O)CCS(=O)(=O)c3cccs3)cc2)c1 | 32.8* | 2.3% | 111.8% | -5.8% | -5.7 | -6.6% | 1.7%
CN1CCN(C(=O)c2ccc(-n3cccc3)cc2)CC1 | 31.8* | -15.2% | -15.9% | 1.7% | 8.3 | 2.5% | 3.4%
CC(=O)N1CCc2cc(S(=O)(=O)NC(CC(C)C)C(=O)Nc3ccc4c(c3)OCCO4)ccc21 (stereo unspecified) | 78.8* | 0.4% | -4.0% | -3.1% | 7.3 | -4.6% | 1.0%
Cc1cccc(C(=O)NNC(=O)c2ccccc2)c1 | + | -20.7% | 4.8% | -0.3% | 8.0 | 0.2% | ?
COc1cccc(C(C(=O)NC2CCCC2)N(C(=O)c2ccco2)C2CC2)c1OC (stereo unspecified) | 35.2* | -3.3% | -9.6% | -3.0% | -1.6 | 0.1% | 1.8%
CNc1ccc(/C=C(\CCC(=O)O)c2nc3ccccc3s2)cc1[N+](=O)[O-] | 64.9* | 0.4% | 2.3% | 1.6% | 8.2 | -7.0% | 1.3%
CN1CC(c2ccccn2)C2(SC(=S)N(Cc3ccccc3)C2=O)C12C(=O)Nc1ccccc12 (stereo unspecified) | 70.8* | -17.8% | 13.6% | 2.8% | 0.9 | -21.4% | -5.5%
CCOc1ccccc1CNC(=O)c1cnc2sc(N(CC)CC)nn2c1=O | / | -0.7% | / | / | / | / | /
O=C(c1ccncc1)N1CCC2(CC1)CN(C(c1ccccc1)c1ccccc1)C2 | / | -5.9% | / | / | / | 3.4% | /
O=C(CCS(=O)(=O)c1cccs1)Nc1ccc(C(=O)NCc2cccs2)cc1 | 28.9* | 10.0% | -13.0% | 1.1% | 7.4 | 2.9% | -2.4%
COc1ccccc1CNc1cc(-c2cccc(NS(C)(=O)=O)c2)ncn1 | / | / | / | / | / | -9.4% | /
SMILES | Shiga toxin inh | TbPYK inhibitor | RE007 growth inh | LmPK inhibitor | CHX counter-1 | Giardia FBPA inh | CHX counter-2
CC(C)OC(=O)c1ccc2ccc(-c3ccccc3)nc2c1 | / | -7.1% | -18.9% | / | / | / | /
Cc1cc(C)c2nc(-c3ccccn3)cc(C(=O)NCc3ccco3)c2c1 | 10.2* | -6.4% | -17.3% | 1.2% | 16.6 | -22.4% | ?
CCOc1cc(S(=O)(=O)N2CCN(Cc3ccccc3)CC2)ccc1Br | 136.1* | 1.9% | -18.4% | 0.8% | 7.1 | -5.6% | -0.1%
O=C(NCC1(O)CCCCC1)C1CCC(=O)N(Cc2ccccc2F)C1 (stereo unspecified) | -13.3 | 3.5% | 7.2% | 5.6% | -3.4 | 3.2% | /
CCCCN(C)CCNC(=O)c1ccc(Cn2c(=O)[nH]c3cc(OC)c(OC)cc3c2=O)cc1 | / | 0.4% | / | / | / | / | /
O=C(/C=C/c1ccccc1)NCc1cccnc1 | 0.5 | 1.9% | 4.7% | 2.9% | 2.6 | 1.2% | /
COc1ccc(-n2c(COc3ccc4ccccc4c3)nnc2SCC(=O)NCc2ccco2)cc1 | 58.2 | -5.7% | -6.6% | 1.5% | 31.0 | -14.1% | /
COc1cc(OC)c(Nc2nc3ccccc3nc2-n2nc(C)cc2C)cc1Cl | / | -2.2% | / | / | / | / | /
O=C(NC(=S)N1CCCCCC1)c1ccccc1 | -12.7 | -30.6% | -6.8% | -4.8% | 9.1 | / | /
C=CCNc1sc(C(=O)c2ccccc2)c(N)c1-c1nc2ccccc2s1 | 73.3* | ? | ? | 1.4% | 12.9 | 1.0% | ?
COc1ccc(CNCC(=O)Nc2sccc2C#N)cc1 | 52.5* | 3.5% | -26.5% | -3.6% | 13.3 | ? | 2.4%
COc1ccccc1C(=O)Nc1ccc(C(=O)OCc2cc(=O)n3nc(C)sc3n2)cc1 | / | 2.3% | / | / | / | / | /
CC(C)c1ccc(C2c3c(-c4ccccc4O)n[nH]c3C(=O)N2CCc2ccccc2)cc1 (stereo unspecified) | / | -5.1% | / | / | / | / | /
CCCC(=O)Nc1cnc(NC(=O)c2cccc(F)c2)cc1C | 66.8* | -17.5% | -22.4% | ? | 3.6 | -9.3% | 1.59µM*
Cc1ccc(NC(=O)c2ccc(Cn3cc(Br)cn3)o2)cc1 | 38.3* | 0.1% | 6.1% | 1.4% | 7.8 | -0.3% | 3.2%
O=c1c2ccccc2sc2nc(C3CCCCC3)n(Cc3ccco3)c(=O)c12 | 24.2* | -4.4% | 2.4% | -8.7% | 3.2 | -11.7% | -1.5%
O=C(NCCc1csc(-c2cccnc2)n1)c1ccc(Cl)cc1 | 20.7* | 3.4% | 4.5% | 5.9% | -2.1 | 3.8% | ?
O=C(CSc1nc2ccccc2o1)Nc1ccccc1N1CCOCC1 | 24.3 | 0.8% | 4.7% | -2.3% | -0.1 | -1.0% | /
O=C(NCCCN1CCOCC1)c1sc2cc(Cl)ccc2c1Cl | 34.4 | -4.8% | ? | -10.4% | 15.2 | -0.5% | /
Cc1nc2ccccc2nc1N1CCOCC1 | 10.6 | 2.6% | -0.8% | -2.7% | -0.5 | 1.4% | /

Compound activity: PubChem BioAssay, National Center for Advancing Translational Sciences (NCATS)
